# Laboratory results reported in ChEMBL document CHEMBL4296182, “CO-ADD screening of NIH NCI Diversity Set V”.
# For part of these data: Potency and affinity values are given separately.
# How the values were obtained:
# [1] = tested on: Staphylococcus aureus; test: Antibacterial activity against Staphylococcus aureus MRSA ATCC 43300 (CO-ADD:GP_020); MIC in CAMBH media using NBS plates, by Resazurin F(560/590); format: functional; details: Concentration 20 uM, ASSAY_TEST Inhibition of Bacterial Growth, detection method Resazurin, Fluorescence (ex560/em590), MEDIA CAMHB, plate type 384well, CORNING #3640, time 18 hr
# [2] = tested on: Acinetobacter baumannii; test: Antibacterial activity against Acinetobacter baumannii ATCC 19606 (CO-ADD:GN_034); MIC in CAMBH media using NBS plates, by Resazurin F(560/590); format: functional; details: Concentration 20 uM, ASSAY_TEST Inhibition of Bacterial Growth, detection method Resazurin, Fluorescence (ex560/em590), MEDIA CAMHB, plate type 384well, CORNING #3640, time 18 hr
# [3] = tested on: Escherichia coli; test: Antibacterial activity against Escherichia coli ATCC 25922 (CO-ADD:GN_001); MIC in CAMBH media using NBS plates, by Resazurin F(560/590); format: functional; details: Concentration 20 uM, ASSAY_TEST Inhibition of Bacterial Growth, detection method Resazurin, Fluorescence (ex560/em590), MEDIA CAMHB, plate type 384well, CORNING #3640, time 18 hr
# [4] = tested on: Klebsiella pneumoniae; details: Concentration 20 uM; ASSAY_TEST Inhibition of Bacterial Growth; detection method Absorption (OD600); MEDIA CAMHB; plate type 384well; NBS; CORNING #3640; time 18 hr
# [5] = tested on: Candida albicans; details: 20 µM
# [6] = tested on: Cryptococcus neoformans; details: Concentration 20 uM; ASSAY_TEST Inhibition of Fungal Growth; detection method Resazurin; Absorption (OD600-OD570); plate type 384well; NBS; CORNING #3640
SMILES,Inhibition [1] [%],Inhibition [2] [%],Inhibition [3] [%],Inhibition [4] [%],Inhibition [5] [%],Inhibition [6] [%]
CCCCOc1ccc(NC(=O)Nc2nnc(C)s2)cc1,12.15,11.82,5.52,16.37,-3.65,-3.97
O=C(Nc1ccccc1)Oc1cccnc1O,7.3,9.45,-1.58,18.58,5.22,-7.26
COc1cc2c(cc1OC)C(C1(O)CCCCC1)NCC2 (stereo not given),18.67,-1.81,15.36,-0.68,-2.01,-12.78
Oc1cc(-c2ccc(Cl)cc2)nc2ccccc12,0.37,13,-1.34,16.07,18.1,5.32
Cc1cc(O)c2c(O)[nH]nc2n1,14.32,-13.07,7.82,1.49,-3.37,-5
Cn1c(N)c(/N=N/c2ccc(S(N)(=O)=O)cc2)c(=O)n(C)c1=O,19.52,4.45,15.26,20.82,2.91,-0.3
Nc1ccccc1SC1CC(=O)N(c2ccccc2Cl)C1=O (stereo not given),-6.84,10.38,-12.68,6.14,15,-0.17
COC(=O)CC1OCC=C2CN3CCC45C6=CC(=O)C(=O)C([N+](=O)[O-])=C6NC4C1C2CC35 (stereo not given),12.88,-13.17,11.73,18.83,-2.29,-2.47
O=C(Nc1ccc(Oc2ccc(NC(=O)Nc3ccc([N+](=O)[O-])cc3)cc2)cc1)Nc1ccc([N+](=O)[O-])cc1,16.59,-20.31,13.56,15.1,1.13,-4.65
Cc1ccc(S(=O)(=O)N2CC=C(N)N2)cc1,16.25,-10.87,9.9,8.77,-1.38,-12.82
Cl/N=C1/C=CC=C/C1=N/Cl,-18.23,-7.09,4.05,-1.59,-1.15,-1.81
Cc1ccc(NC(=O)Nc2ccccc2C(N)=O)cc1,-6.86,-15.18,6.22,4.47,1.66,-13.76
CCOC(=O)C(=Cc1ccc(Br)cc1)C(=O)OCC,4.77,8.54,-5.6,28.34,19,-1.07
CC1=CN2C(c3cccc([N+](=O)[O-])c3)=NON(c3ccc(C)cn3)C2C=C1 (stereo not given),16.79,-11.84,19.37,7.72,17.2,0.26
COC(=O)C1=C(C(=O)OC)[C@@H]2CCC[C@H]1[C@H]1[C@@H]2N=NN1c1ccccc1,22.18,-12.99,6.51,9.18,2.48,8.73
CCCCN1C(=O)CC(C(=O)OCC)=C1C,-5.09,-15.76,-0.5,-4.24,1.93,-4.18
COC(=O)c1ccc(Cn2cnc3c(Cl)ncnc32)cc1,-16.45,0.57,-10.62,2.87,-1.99,15.29
CCC/C(C)=C/c1ccc(CC)cn1,1.51,-4.3,-16.08,8.87,3.23,27.41
CCOC(=O)/C(C#N)=C/c1cccc(C)c1,35.48,11.54,20.45,6.23,19.3,-0.16
OC(c1ccccc1)(c1ccccc1)c1nccn1-c1ccccc1,0.11,-3.61,5,3.43,1.72,-7.88
CN(C)c1ccc(/C=C/c2ccc3ccccc3n2)cc1,-2.51,5.82,5.25,10.87,5.63,-14.32
CCOC(=O)C(=O)Cc1cccnn1,12.36,-7.97,16.74,15.16,9.85,-1.54
O=[N+]([O-])c1ccc(Cn2cnc3c(O)ncnc32)cc1,10.19,8.82,7.89,11.73,2.42,-11.97
CCOC(=O)c1nn(-c2ccccc2)cc1O,-14.3,-10.69,-0.72,-1.36,0.93,-2.21
Nc1nc2c[nH]c(N)nc-2n1,-4.21,2.13,5.84,7.49,3.2,-2.1
